Assay results reported in PubChem BioAssay (NCATS).
Values without a mark were called inactive. Inconclusive results are not listed. Activity calls are given as the source filed them. Unless noted, calls follow the shape of the dose curve; as a rule, active = well fitted curve in the direction sought with a large enough effect; inconclusive = small, poorly fitted or top-dose-only effect, or another doubt; inactive = no such curve, though single readings can be large; an effect the other way counts as inactive or inconclusive.

How the values were obtained:
[1] = AP1 Signaling Pathway (AID 357; active = well fitted curve in either direction with a large enough effect, not every such curve was filed as active;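 also: ME-180 reporter cells stimulated with EGF at its EC50 level; % is scaled to controls: 0 for no effect and ±100 for the full control effect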); conditions: ME-180 AP-1-bla reporter, EGF-induced, beta-lactamase ratio, 5 h; at 7.69 µM (top of the series) unless noted
Outline: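 In this screen, ME-180 cells in Opti-MEM with 0.5% dialyzed FBS received EC50 EGF and compound titrations for 5 h. AP-1 reporter beta-lactamase was detected via CCF4 ratio, giving AC50 for positive and negative modulators.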

[2] = biological target: Cytochrome P450 1A2 (Homo sapiens) (UniProt P05177); experiment: p450-cyp1a2 (AID 410; calls by dose curve; also: potency is read from the fitted curve at half-maximal effect); conditions: recombinant CYP1A2, luciferin-ME demethylation, luminescence; series mostly up to 57 µM
Outline: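 Luminescent readout of luciferin formed from Luciferin-ME by human CYP1A2; data normalized against complete inhibition by 57 uM furafylline. Enzyme 20nM, substrate 100uM at Km, 100mM KPO4 buffer, 60 min reaction at room temperature.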

[3] = NFAT Signaling Pathway (AID 444; active = well fitted curve in either direction with a large enough effect, not every such curve was filed as active;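 also: carbachol stimulus at about its EC50 of 1 µM final; % is scaled to controls: 0 for no effect and ±100 for the full control effect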); conditions: Jurkat NFAT-bla M1, carbachol, beta-lactamase ratio, 5 h; at 7.69 µM (top of the series) unless noted
Outline: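 Jurkat cells carrying an NFAT-driven β-lactamase reporter and co-transfected muscarinic M1 receptor were treated with compound plus carbachol (1 uM final, an EC50 level) for 5 h at 37 °C. CCF4 loading followed for 1 h at RT; 460/530 nm ratio gave %activity.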

[4] = Stat Signaling Pathway (AID 446; active = well fitted curve in either direction with a large enough effect, not every such curve was filed as active;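 also: ME-180 cervical cancer cells given 40 pM IL-6 alongside compound; SIE-controlled beta-lactamase reporter measured as 460/530 nm FRET emission ratio; % is scaled to controls: 0 for no effect and ±100 for the full control effect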); conditions: ME-180 SIE beta-lactamase reporter, IL-6 stimulated, 5 h; at 7.69 µM (top of the series) unless noted
Outline: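 Screening format detects activators and inhibitors alike: ME-180 SIE-bla cells stimulated at 40 pM IL-6 for 5 hrs with compound, then dual-emission beta-lactamase read at 405 nm excitation.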

[5] = biological target: Glucocorticoid receptor (Homo sapiens) (UniProt P04150); experiment: GR-GFP Redistribution (AID 450;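 active = compounds whose dose series gives a full or clear partial fitted curve of increased nuclear translocation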; also: potency is read from the fitted curve at half-maximal effect); conditions: U2OS GR-GFP nuclear translocation, laser cytometry, 2 h
[6] = biological target: Glucocorticoid receptor (Homo sapiens) (UniProt P04150); experiment: GR-EFC Redistribution (AID 451; calls by dose curve; also: potency is read from the fitted curve at half-maximal effect); conditions: CHO-K1 GR-EFC translocation, beta-gal luminescence, 2 h
Outline: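 CHO-K1 cells stably expressing nuclear-localized β-gal enzyme acceptor and GR fused C-terminally to the enzyme donor fragment; ligand-driven nuclear translocation restores β-gal by complementation. Compounds titrated up to 46 uM final, 2 h at 37 °C; luminescence read.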

[7] = biological target: Mitogen-activated protein kinase 10 (Mus musculus) (UniProt Q61831); experiment: JNK3 AlphaScreen Assay (AID 530; active = well fitted curve in either direction with a large enough effect, not every such curve was filed as active;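 also: kinase came from lysate of stimulated human HepG2 cells; signal reports phosphorylation of biotinylated GST-cJun 1-79 at Ser73 with 10 µM ATP; % is scaled to controls: 0 for no effect and ±100 for the full control effect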); conditions: JNK3 lysate, c-Jun phosphorylation; series mostly up to 57.1 µM
Outline: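 Inhibitors reduce antibody binding to phosphorylated biotin-cJun, lowering AlphaScreen luminescence. Lysates from HepG2 cells pre-activated by IL-1beta plus TNF-alpha supplied JNK3; compounds were titrated.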

[8] = biological target: Cytochrome P450 3A4 (Homo sapiens) (UniProt P08684); experiment: qHTS Assay for Inhibitors and Substrates of Cytochrome P450 3A4 (AID 884); conditions: recombinant CYP3A4, Luciferin-PPXE luminescence; series mostly up to 57.1 µM; also: potency is read from the fitted curve at half-maximal effect; nearly all actives have a fitted effect of over 50% in size
Outline: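 20 nM human CYP3A4 with 25 uM Luciferin-PPXE (at KM) in 200 mM KPO4, preincubated 10 min with compound; NADPH regeneration started a 60 min RT reaction. Luciferin detected by luminescence, normalized to 57 uM ketoconazole as full inhibition.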

[9] = biological target: Cytochrome P450 3A4 (Homo sapiens) (UniProt P08684); experiment: qHTS Assay for Activators of Cytochrome P450 3A4 (AID 885); conditions: recombinant CYP3A4, Luciferin-PPXE luminescence, 60 min; series mostly up to 57.1 µM; also: nearly all actives have a fitted effect of over 65% in size
Outline: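 Steps: enzyme/substrate mix dispensed; compound added, 10 min RT; NADPH regeneration solution added, 60 min RT; luciferin detection buffer stops reaction; 20 min later luminescence measured.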

[10] = biological target: Cytochrome P450 2C19 (Homo sapiens) (UniProt P33261); experiment: qHTS Assay for Inhibitors and Substrates of Cytochrome P450 2C19 (AID 899); conditions: recombinant CYP2C19, luciferin-H EGE luminescence; series mostly up to 57.1 µM; also: potency is read from the fitted curve at half-maximal effect; nearly all actives have a fitted effect of over 60% in size
Outline: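 Human CYP2C19 (5nM) with Luciferin-H EGE at 10uM (its KM) in 50mM KPO4 was preincubated with compound for 10 min at 37C. NADPH regeneration started a 60 min 37C reaction. Luciferin was read by luminescence, normalized to 57uM ketoconazole.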

[11] = biological target: Dual specificity protein kinase CLK4 (Homo sapiens) (UniProt Q9HAZ1); experiment: qHTS Assay for Inhibitors of CDC-like Kinase 4 (Kinase-Glo Assay) (AID 1770); conditions: recombinant Clk4, Kinase-Glo ATP depletion luminescence; series mostly up to 66.7 µM; also: potency is read from the fitted curve at half-maximal effect; nearly all actives have a fitted effect of over 65% in size
Outline: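 25 nM Clk4 with 100 uM RS repeat peptide and 1 uM ATP (final) in Tris pH7.5, 10 mM MgCl2, 4.5 h at room temperature. Remaining ATP measured by Kinase-Glo luciferase luminescence.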

[12] = biological target: Ubiquitin carboxyl-terminal hydrolase 1 (Homo sapiens) (UniProt O94782); experiment: Inhibitors of USP1/UAF1: Pilot qHTS (AID 504865); conditions: purified USP1/UAF1, Ub-rhodamine cleavage fluorescence; series mostly up to 54.9 µM;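 also: rhodamine fluorescence freed from ubiquitin-rhodamine substrate followed over time; top concentration of the series differs between compounds; % is scaled to controls: 0 for no effect and ±100 for the full control effect; nearly all actives have a fitted effect of over 35% in size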
Outline: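 USP1/UAF1 complex at 1 nM preincubated 15 min at room temperature with compound, then Ub-Rho substrate added at 150 nM final. Fluorescence (480/540 nm) read kinetically in 50 mM HEPES pH 7.8, 0.5 mM EDTA, 1 mM TCEP, 0.1 mg/ml BSA, 0.01% Tween-20.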

[13] = Primary qHTS for small molecule stabilizers of the endoplasmic reticulum resident proteome: Secreted ER Calcium Modulated Protein (SERCaMP) assay (AID 1508630); conditions: SH-SY5Y GLuc-SERCaMP (Gaussia luciferase released on ER calcium loss) secretion, thapsigargin, luminescence; series mostly up to 38.4 µM; also: % is scaled to controls: 0 for no effect and ±100 for the full control effect
Outline: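 GLuc-SERCaMP-expressing SH-SY5Y cells, pretreated 16 h with compound, are challenged with thapsigargin to empty ER calcium stores; after 4 h, coelenterazine is added directly to the medium and luminescence is imaged.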

[14] = biological target: Lysosomal acid glucosylceramidase (Homo sapiens) (UniProt P04062); experiment: Glucocerebrosidase-p2 (AID 348; in the data active = potency below about 10 µM; also: potency is read from the fitted curve at half-maximal effect); conditions: purified GBA, blue fluorogenic substrate, 40 min
Outline: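 Compounds titrated from 0.6 nM upwards against 0.2 nM enzyme in pH 5.9 citric acid/KH2PO4, taurocholate, tween-20; blue fluorogenic substrate 80 uM, 40 min room temperature, stopped and read Ex 365/Em 440 for AC50.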

[15] = biological target: 3',5'-cyclic-AMP phosphodiesterase 4B (Homo sapiens) (UniProt Q07343); experiment: qHTS Assay for Inhibitors of PDE-IV (AID 607; active = well fitted activation curve with a large enough effect in the main read-out, with a control signal flat, not every such curve was filed as active; also: potency is read from the fitted curve at half-maximal effect); conditions: HEK293 ACTOne CNG channel cells, membrane potential fluorescence; series mostly up to 22.9 µM
Outline: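 The readout is membrane depolarisation from a cAMP-sensing CNG channel, detected with a potential dye at ex 535/em 590. Cells were HEK293-derived (endogenous PDE-IV) at 1000 cells/well, titrated up to 22.9 uM final.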

[16] = biological target: Dual specificity protein kinase CLK4 (Homo sapiens) (UniProt Q9HAZ1); experiment: qHTS Assay for Inhibitors of CDC-like Kinase 4 (ADP-Glo Assay) (AID 1771); conditions: recombinant CLK4, ADP-Glo luminescence; series mostly up to 80 µM; also: % is scaled to controls: 0 for no effect and ±100 for the full control effect; nearly all actives have a fitted effect of over 70% in size
Outline: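 Luminescence from ADP-Glo reports ADP produced by 25 nM Clk4 acting on 100 uM RS repeat peptide with 1 uM ATP over 1 hr at room temperature; residual ATP is depleted before ADP is converted to ATP for detection.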

[17] = biological target: Dual specificity protein kinase CLK4 (Homo sapiens) (UniProt Q9HAZ1); experiment: qHTS Assay for Inhibitors of CDC-like Kinase 4 (ADP-FP Assay) (AID 1795); conditions: Transcreener ADP fluorescence polarization; series mostly up to 50 µM; also: nearly all actives have a fitted effect of over 60% in size; also: potency is read from the fitted curve at half-maximal effect
Outline: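 Recombinant Clk4 (6.25 nM) phosphorylated 100 uM RS repeat peptide with 1 uM ATP in 25 mM Tris pH 7.5, 10 mM MgCl2, 0.5 mM EGTA, 2.5 mM DTT, 0.01% Triton X-100 for 1 h. ADP was detected by Transcreener ADP2 competitive fluorescence polarization after 30 min at room temperature.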

[18] = qHTS Assay for Identification of Small Molecule Agonists for Hypoxia Response Element Signaling Pathway (AID 914; active = well fitted activation curve with a large enough effect in the signal ratio, with a control signal flat, not every such curve was filed as active; the % refers to the signal ratio; also: % of control where 0% means no effect); conditions: ME-180 (cervical carcinoma) HRE-bla reporter, beta-lactamase ratio, CoCl2, 17 h; activation: active compounds read high
Outline: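 Positive modulation of EC50 CoCl2-induced hypoxia response element signaling is measured in ME-180 cells with a beta-lactamase reporter. Compounds are titrated, incubation runs 17 hours, and %Activity derives from the blue/green ratio.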

[19] = biological target: Cytochrome P450 2D6 (Homo sapiens) (UniProt P10635); experiment: qHTS Assay for Inhibitors and Substrates of Cytochrome P450 2D6 (AID 891); conditions: recombinant CYP2D6, luciferin-ME EGE luminescence; series mostly up to 57.1 µM; also: potency is read from the fitted curve at half-maximal effect; nearly all actives have a fitted effect of over 60% in size
Outline: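 Human CYP2D6 (5 nM) with 30 uM Luciferin-ME EGE (at Km) in 100 mM KPO4, compound preincubated 10 min, then NADPH regeneration system for 60 min at room temperature. Luciferin read by luminescence; normalized to 1.43 uM quinidine.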

Chain of Ubiquitin carboxyl-terminal hydrolase 1 (Homo sapiens) (O94782 whole entry, looked up): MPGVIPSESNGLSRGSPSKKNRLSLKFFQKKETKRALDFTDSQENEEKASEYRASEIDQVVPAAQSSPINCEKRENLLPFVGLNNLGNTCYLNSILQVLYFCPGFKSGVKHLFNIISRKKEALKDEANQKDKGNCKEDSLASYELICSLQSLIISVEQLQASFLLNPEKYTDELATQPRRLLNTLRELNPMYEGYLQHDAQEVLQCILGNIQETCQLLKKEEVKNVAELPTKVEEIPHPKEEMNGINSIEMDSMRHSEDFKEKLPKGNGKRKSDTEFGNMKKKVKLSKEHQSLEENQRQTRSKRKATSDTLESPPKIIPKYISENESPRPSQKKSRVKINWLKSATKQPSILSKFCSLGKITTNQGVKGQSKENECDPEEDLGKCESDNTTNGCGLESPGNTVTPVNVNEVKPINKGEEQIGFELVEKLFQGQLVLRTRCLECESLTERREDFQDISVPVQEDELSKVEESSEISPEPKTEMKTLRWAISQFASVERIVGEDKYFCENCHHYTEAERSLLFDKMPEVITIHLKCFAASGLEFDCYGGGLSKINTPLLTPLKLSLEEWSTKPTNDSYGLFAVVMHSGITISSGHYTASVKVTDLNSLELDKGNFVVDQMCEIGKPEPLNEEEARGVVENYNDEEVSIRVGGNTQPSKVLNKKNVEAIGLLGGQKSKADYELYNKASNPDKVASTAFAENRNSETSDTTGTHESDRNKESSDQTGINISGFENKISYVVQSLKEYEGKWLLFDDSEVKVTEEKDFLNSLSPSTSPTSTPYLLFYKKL
Chain of Lysosomal acid glucosylceramidase (Homo sapiens) (P04062 whole entry, looked up): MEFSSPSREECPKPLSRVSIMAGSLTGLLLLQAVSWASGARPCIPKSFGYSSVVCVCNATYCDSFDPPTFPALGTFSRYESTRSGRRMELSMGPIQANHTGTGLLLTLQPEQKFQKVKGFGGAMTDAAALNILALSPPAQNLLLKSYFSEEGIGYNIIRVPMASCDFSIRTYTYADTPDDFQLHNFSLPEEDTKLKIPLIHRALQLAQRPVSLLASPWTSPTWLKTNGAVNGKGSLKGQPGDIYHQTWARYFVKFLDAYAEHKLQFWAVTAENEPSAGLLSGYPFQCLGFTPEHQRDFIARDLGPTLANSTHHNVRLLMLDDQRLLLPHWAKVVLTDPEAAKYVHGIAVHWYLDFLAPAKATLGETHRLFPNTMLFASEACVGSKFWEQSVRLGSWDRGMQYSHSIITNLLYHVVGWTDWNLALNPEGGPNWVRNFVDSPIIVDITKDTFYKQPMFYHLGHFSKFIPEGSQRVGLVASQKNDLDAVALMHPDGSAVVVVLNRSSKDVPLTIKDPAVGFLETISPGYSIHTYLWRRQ
Chain of Cytochrome P450 1A2 (Homo sapiens) (P05177 whole entry, looked up): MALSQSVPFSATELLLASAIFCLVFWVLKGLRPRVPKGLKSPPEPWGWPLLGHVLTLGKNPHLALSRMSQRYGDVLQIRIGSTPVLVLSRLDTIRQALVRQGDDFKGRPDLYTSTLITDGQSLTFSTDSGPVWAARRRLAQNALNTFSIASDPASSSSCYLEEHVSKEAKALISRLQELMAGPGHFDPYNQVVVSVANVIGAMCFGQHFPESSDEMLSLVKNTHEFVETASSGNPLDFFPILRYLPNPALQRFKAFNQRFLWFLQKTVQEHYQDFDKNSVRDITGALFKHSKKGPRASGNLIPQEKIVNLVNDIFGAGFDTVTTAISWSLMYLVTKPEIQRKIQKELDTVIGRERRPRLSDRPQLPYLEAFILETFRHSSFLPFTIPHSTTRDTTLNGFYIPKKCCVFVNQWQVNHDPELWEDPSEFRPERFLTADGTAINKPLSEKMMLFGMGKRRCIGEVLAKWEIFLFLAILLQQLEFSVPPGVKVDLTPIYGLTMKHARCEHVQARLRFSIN
Chain of Dual specificity protein kinase CLK4 (Homo sapiens) (Q9HAZ1 whole entry, looked up): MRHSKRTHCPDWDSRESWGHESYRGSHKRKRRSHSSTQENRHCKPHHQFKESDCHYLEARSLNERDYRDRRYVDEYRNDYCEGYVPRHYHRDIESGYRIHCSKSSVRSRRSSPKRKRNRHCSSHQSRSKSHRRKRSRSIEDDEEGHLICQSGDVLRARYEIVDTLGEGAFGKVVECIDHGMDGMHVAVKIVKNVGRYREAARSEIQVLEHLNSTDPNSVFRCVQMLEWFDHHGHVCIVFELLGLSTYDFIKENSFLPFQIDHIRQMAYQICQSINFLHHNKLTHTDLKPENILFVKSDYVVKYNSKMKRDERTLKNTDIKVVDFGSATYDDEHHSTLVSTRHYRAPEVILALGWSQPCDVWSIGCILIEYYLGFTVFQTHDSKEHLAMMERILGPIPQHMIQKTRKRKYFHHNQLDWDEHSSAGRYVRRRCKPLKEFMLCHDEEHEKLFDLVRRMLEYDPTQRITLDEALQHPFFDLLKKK
Chain of Cytochrome P450 3A4 (Homo sapiens) (P08684 whole entry, looked up): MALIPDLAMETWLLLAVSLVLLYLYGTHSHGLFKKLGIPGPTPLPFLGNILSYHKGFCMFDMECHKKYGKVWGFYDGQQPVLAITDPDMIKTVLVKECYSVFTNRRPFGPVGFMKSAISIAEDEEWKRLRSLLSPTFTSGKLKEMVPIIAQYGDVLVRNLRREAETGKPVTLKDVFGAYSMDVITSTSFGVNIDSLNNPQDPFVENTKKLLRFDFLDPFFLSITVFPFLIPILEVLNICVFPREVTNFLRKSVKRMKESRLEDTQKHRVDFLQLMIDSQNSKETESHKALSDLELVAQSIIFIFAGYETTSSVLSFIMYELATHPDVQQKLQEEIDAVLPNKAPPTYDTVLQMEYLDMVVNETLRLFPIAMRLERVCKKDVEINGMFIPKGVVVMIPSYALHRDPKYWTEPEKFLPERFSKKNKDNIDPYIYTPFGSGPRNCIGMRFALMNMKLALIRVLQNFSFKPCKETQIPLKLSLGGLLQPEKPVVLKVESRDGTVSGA
Chain of Cytochrome P450 2C19 (Homo sapiens) (P33261 whole entry, looked up): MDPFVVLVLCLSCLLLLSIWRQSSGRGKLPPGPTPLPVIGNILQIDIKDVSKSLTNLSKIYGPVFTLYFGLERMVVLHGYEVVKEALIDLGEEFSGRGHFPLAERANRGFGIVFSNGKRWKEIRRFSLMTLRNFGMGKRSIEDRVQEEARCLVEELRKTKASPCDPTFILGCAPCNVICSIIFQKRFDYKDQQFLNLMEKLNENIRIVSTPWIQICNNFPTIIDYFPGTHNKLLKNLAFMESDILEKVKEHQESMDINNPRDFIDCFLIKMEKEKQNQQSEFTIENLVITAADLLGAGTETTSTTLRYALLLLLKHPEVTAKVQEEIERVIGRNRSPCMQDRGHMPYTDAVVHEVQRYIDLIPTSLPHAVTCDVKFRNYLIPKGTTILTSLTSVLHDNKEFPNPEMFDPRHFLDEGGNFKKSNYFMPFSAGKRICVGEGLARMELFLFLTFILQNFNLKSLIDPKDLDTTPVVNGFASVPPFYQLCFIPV
Chain of Glucocorticoid receptor (Homo sapiens) (P04150 whole entry, looked up, the tested form may be a part): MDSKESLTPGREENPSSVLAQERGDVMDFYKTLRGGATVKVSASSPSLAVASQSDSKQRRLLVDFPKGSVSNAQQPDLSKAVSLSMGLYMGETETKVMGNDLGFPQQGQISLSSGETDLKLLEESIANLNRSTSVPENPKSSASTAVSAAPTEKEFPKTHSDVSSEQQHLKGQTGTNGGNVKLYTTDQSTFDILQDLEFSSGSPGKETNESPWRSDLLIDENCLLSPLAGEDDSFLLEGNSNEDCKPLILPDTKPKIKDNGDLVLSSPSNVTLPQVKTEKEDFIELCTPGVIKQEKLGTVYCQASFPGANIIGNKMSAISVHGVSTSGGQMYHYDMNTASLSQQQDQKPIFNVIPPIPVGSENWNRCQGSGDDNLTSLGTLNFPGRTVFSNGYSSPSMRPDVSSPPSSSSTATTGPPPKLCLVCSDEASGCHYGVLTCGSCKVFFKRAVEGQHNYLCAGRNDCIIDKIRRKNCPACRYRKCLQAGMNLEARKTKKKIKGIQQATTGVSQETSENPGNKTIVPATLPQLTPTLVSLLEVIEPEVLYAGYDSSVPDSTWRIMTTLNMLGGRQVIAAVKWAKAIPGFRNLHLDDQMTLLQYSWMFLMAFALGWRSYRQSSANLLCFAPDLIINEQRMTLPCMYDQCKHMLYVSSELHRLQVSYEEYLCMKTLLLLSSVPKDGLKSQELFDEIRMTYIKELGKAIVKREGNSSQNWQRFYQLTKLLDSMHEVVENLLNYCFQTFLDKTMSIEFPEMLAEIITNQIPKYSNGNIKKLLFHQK
Chain of 3',5'-cyclic-AMP phosphodiesterase 4B (Homo sapiens) (Q07343 whole entry, looked up): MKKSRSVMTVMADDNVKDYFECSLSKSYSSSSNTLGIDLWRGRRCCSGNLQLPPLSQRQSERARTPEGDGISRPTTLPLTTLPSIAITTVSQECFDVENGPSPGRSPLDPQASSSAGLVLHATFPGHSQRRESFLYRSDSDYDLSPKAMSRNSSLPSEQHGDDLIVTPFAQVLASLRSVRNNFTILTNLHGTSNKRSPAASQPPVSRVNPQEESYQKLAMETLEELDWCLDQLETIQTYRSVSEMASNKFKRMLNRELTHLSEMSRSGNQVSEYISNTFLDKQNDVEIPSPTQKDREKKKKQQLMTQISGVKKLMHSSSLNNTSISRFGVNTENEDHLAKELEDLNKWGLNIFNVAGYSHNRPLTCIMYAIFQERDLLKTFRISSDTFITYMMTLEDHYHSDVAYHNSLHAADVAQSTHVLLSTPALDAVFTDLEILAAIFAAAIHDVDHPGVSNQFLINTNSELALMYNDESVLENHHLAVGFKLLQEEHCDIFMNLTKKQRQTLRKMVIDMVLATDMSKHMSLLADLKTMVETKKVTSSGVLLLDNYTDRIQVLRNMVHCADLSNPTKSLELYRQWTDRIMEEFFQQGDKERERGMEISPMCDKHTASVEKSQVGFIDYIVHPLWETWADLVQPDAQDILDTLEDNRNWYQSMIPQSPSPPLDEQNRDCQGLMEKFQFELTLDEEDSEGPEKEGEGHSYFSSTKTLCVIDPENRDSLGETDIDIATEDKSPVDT

Structure (SMILES)	activity change, negative = inhibition [1]	Potency [2]	activity change, negative = inhibition [3]	activity, negative = inhibition [4]	Potency [5]	Potency [6]	Potency [7]	Potency [8]	Potency [9]	Potency [10]	Potency [11]	Potency [12]	outcome [13]	Potency [14]	Potency [15]	Potency [16]	Potency [17]	activation [18]	Potency [19]
COc1cccc(-c2nccc(NCc3ccc(OC)cc3OC)n2)c1	-28.1%	1 µM (active)	-2.27%	-11.4%	> 46 µM	> 46 µM	inactive	3.16 µM (active)	inactive	2.51 µM (active)	31.6 µM (active)	inactive	inactive						
COc1ccc(CNc2cc(-c3ccccc3OC)ncn2)c(OC)c1	-6.46%		17.7%	5.25%	> 46 µM	> 46 µM	inactive	6.31 µM (active)	inactive	2 µM (active)		inactive	inactive	> 11.4 µM	inactive	inactive	inactive		
CN1CCN(c2cc(-c3ccccc3Cl)ncn2)CC1	-6.42%		3.06%	-1.39%	> 46 µM	> 46 µM	inactive					inactive	inactive	> 11.4 µM	inactive	inactive	inactive	18%	
COc1ccc2[nH]cc(CCNc3ccnc(-c4c(C)noc4C)n3)c2c1	-4.62%	2 µM (active)	9.64%	-5.35%	> 46 µM	> 46 µM	inactive		inactive	1.58 µM (active)		inactive	inactive	> 11.4 µM	inactive	inactive	inactive		
c1ccc(Nc2ncncc2-c2ccoc2)cc1	-25%	1 µM (active)	0.789%	5.02%		> 46 µM	inactive	2 µM (active)	inactive				inactive	> 11.4 µM			5.62 µM (active)		
c1ccc(CNc2ccnc(-c3cccnc3)n2)cc1	-10.3%	0.251 µM (active)	7.79%		> 46 µM	> 46 µM	inactive		inactive	2.51 µM (active)		inactive	inactive	> 11.4 µM			inactive		1.26 µM (active)
CNc1cc(-c2ccccc2C)ncn1		10 µM (active)	2.04%	13.3%	> 46 µM	> 46 µM	inactive					inactive	inactive	> 11.4 µM	inactive		inactive		
c1cncc(CNc2cc(-c3ccoc3)ncn2)c1	0.0422%	3.16 µM (active)	-10.4%	11.8%	> 46 µM	> 46 µM	inactive		inactive			inactive	inactive	> 11.4 µM	inactive		inactive	0.531%	
Cc1cnc(CNc2nc(-c3ccccc3Cl)nc3ccccc23)cn1		6.31 µM (active)	9.67%	-10.8%	> 46 µM	> 46 µM	inactive		inactive				inactive	> 11.4 µM	inactive		inactive		
COc1ccc(-c2nc3cnc(N4CCOCC4)nc3n(Cc3cccs3)c2=O)cc1	12.3%	2.51 µM (active)	-2.31%		> 9.22 µM	> 46 µM	inactive						inactive	> 11.4 µM	1.58 µM (active)		inactive		
COc1ccc2[nH]cc(CCNc3ccnc(-c4ccccc4C(F)(F)F)n3)c2c1	-10.2%	3.98 µM (active)	-1.93%	-14.8%	> 46 µM	> 46 µM	inactive	2 µM (active)	inactive				inactive	> 11.4 µM	inactive		inactive		
COc1ccc(CNc2ncncc2-c2ccoc2)c(OC)c1	-9.49%		5.94%	-9.38%	> 46 µM	> 46 µM	inactive					inactive	inactive	> 11.4 µM	inactive		14.1 µM (active)		
COCCn1c(=O)c(-c2cccc(F)c2)nc2cncnc21	-16%	2 µM (active)	-5.24%	-1.12%	> 9.22 µM	> 46 µM	inactive		inactive			inactive	inactive	> 11.4 µM			inactive		
Cc1cnc(CNc2cc(-c3c(C)noc3C)ncn2)cn1	23.4%		7.12%	12.1%	> 46 µM	> 46 µM	inactive					inactive	inactive	> 11.4 µM	inactive		inactive		
